Assay outcomes (PubChem)
This is a sample that favours compounds with a hit; in the whole collection about 4.1% have one here.
Shn3 inh set2: inhibitors of Schnurri-3 3'UTR reporter in osteoblasts; Clone20 osteoblast Shn3 3'UTR firefly luciferase, 24 h; inhibition, % at 12.5 µM; hit rate 0.52% among 360,000; AID 588674;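 active = mean inhibition of at least 75% with every replicate also reaching 75%; inconclusive = mean inhibition at least 75% but some replicate below; inactive = mean inhibition below 75%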;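 also: 0% = median of neutral control wells and 100% = pilot-screen positive control compound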
Peg3 promoter: reduces Peg3 promoter-driven luciferase expression in HeLa; HeLa PEG-Prom luciferase reporter, luminescence, overnight; inhibition, % at 20 µM; hit rate 1.7% among 360,000; AID 588405;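 active = inhibition of at least 50% at 20 µM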
TROY NFkB inh: TROY signaling inhibition; inhibition, % at 10 µM; hit rate 0.98% among 360,000; Q293 LMP1-TROYcd NF-kB luciferase reporter, 4 h;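 active = compounds whose plate-normalised and pattern-corrected inhibition of the luciferase reporter signal at the single screening dose is 50% or more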
TWEAK Fn14 block: blocks TWEAK-Fn14 interaction in a reporter cell assay; inhibition, % at 10 µM; TWEAK-stimulated Fn14 reporter cells, luciferase luminescence, 8 h; hit rate 2% among 360,000; AID 1159606; in the data active = inhibition above about 50%
LMP1 NFkB inh: inhibitors of Epstein-Barr LMP1-induced NF-kappaB reporter; inhibition, % at 12.5 µM; AID 504558; LMP1-induced NF-kappaB luciferase reporter cells, luminescence; hit rate 0.69% among 350,000; in the data active = inhibition above about 41%; inconclusive = no clear call, values can overlap the other calls;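 also: 0% = neutral control wells and 100% = reference inhibitor control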
TRPM1 prom inh: MITF TRPM1 promoter inhibition in SK-MEL-5 cells. inhibition, % at 12.5 µM. SK-MEL-5 TRPM1 promoter luciferase, 24 h. hit rate 0.83% among 330,000. AID 488899;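 active = mean inhibition across replicates of 60% or more, whatever share of single replicates reaches that level; inconclusive = some that reach 60%, reason not given; inactive = mean inhibition across replicates below 60%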
The depositor's hits bear a star; ? = inconclusive; . = no result shown.

SMILES | Shn3 inh set2 | Peg3 promoter | TROY NFkB inh | TWEAK Fn14 block | LMP1 NFkB inh | TRPM1 prom inh
CC(C)CCCCCCCCCCCCC(=O)NCC(=O)NC1C(C)OC(Nc2ncnc3nc[nH]c23)C(O)C1O (stereo not drawn) | 92* | 100* | 77* | 97* | 92* | 69*
CCOC(=O)Cn1c(=O)c(F)cn(Cc2ccc(OC)c([N+](=O)[O-])c2)c1=O | 22 | 8 | -7 | -15 | -12 | 2
Cc1ccccc1NS(=O)(=O)c1ccc(C(=O)N(C)CC(=O)Nc2ccccc2Br)cc1 | 3 | 11 | 5 | 4 | 0 | -19
COc1ccc(Sc2ccc(NC(=O)c3ccccc3Cl)cc2C#N)cc1 | 3 | 23 | 1 | 15 | -5 | 6
CN(CC(=O)Nc1ccc(S(=O)(=O)N2CCCC2)cc1)CC(=O)Nc1cccc(F)c1 | -10 | 24 | -5 | 2 | -5 | 4
CCCCCCCCNCCS(=O)(=O)NCCCCCCCC | 13 | 95* | 9 | 4 | 1 | 29
CCOC(=O)Cc1csc(N/N=C\c2ccc(N(C)C)cc2)n1 | 7 | -76 | 45 | 73* | 81* | -12
O=C(CCNS(=O)(=O)c1ccc2c(c1)CCC(=O)N2)Nc1ccc2c(c1)OCCO2 | 23 | -38 | 56* | 68* | 6 | 11
O=C(CN(Cc1cccs1)S(=O)(=O)c1ccc(S(=O)(=O)NC2CCCCC2)cc1)Nc1ccccc1 | 49 | 47 | 27 | 69* | 2 | 0
Cc1c(C(=O)N2CCc3ccccc3C2)sc2nc(-c3ccccc3)cn12 | -12 | -35 | -17 | -19 | -7 | -2
COc1ccc(C(=O)Nc2nnc(-c3ccccc3)s2)cc1 | -116 | 29 | -62 | -50 | -58 | -24
Cc1cccc(C2c3[nH]c4ccccc4c3CCN2Cc2cccn2-c2ncccn2)c1 (stereo not drawn) | 8 | 0 | -15 | -11 | -11 | -4
O=C1C=CC2(C=C1)O[C@H](Cc1ccccc1)[C@@H](Cc1ccccc1)O2 | 97* | 108* | 87* | 107* | 87* | 97*
Cc1ccccc1OCC(=O)N=Nc1c(O)n(C)c2ccccc12 | -36 | -65 | -36 | -21 | -6 | -12
O=C(CN1C(=O)c2ccccc2S1(=O)=O)c1ccccc1 | 52 | 53* | 77* | 100* | 61* | 60
COC(=O)c1ccccc1S(=O)(=O)N1CCC(NC(=O)C(Cc2cccc(OC)c2OC)NC(C)=O)CC1 (stereo not drawn) | -1 | 1 | 8 | 2 | 0 | 13
Cc1nc2cc(-c3cccc(F)c3)nn2c(C)c1CCC(=O)NC(C)CCc1ccco1 (stereo not drawn) | 67 | -1 | 9 | 67* | 24 | 53
Cc1ccc2oc(-c3cccc(NC(=S)NC(=O)/C=C/c4ccco4)c3)nc2c1 | -19 | -84 | 77* | 90* | -4 | -5
COc1ccc(/C(N)=N/OC(=O)c2ccco2)cc1 | 18 | -114 | 56* | 64* | 19 | 18
C=CC[C@@H](CC(=O)N(CCO)Cc1ccccc1)C(=O)NC[C@@H](OC(=O)[C@@H](CC=C)Cc1ccc(F)cc1)c1ccccc1 | 9 | 29 | 8 | 6 | 2 | 10
O=C(Nc1ccc(N2CCCC2)cc1)c1cc([N+](=O)[O-])ccc1N1CCOCC1 | -16 | 12 | -34 | -39 | 2 | 1
COc1ccc(CNCC(O)COc2cccc3c2OC(C)(C)C3)cc1 (stereo not drawn) | 91* | 13 | 27 | 6 | 6 | 1
Cc1ccc(NC(=O)c2ccc(Nc3c([N+](=O)[O-])cc([N+](=O)[O-])cc3[N+](=O)[O-])cc2)cc1 | 70 | 32 | 66* | 94* | -3 | 9
Cc1ccccc1OCC(=O)NC(=S)Nc1ccc(N2CCOCC2)c(Cl)c1 | 2 | 3 | 11 | -21 | 10 | 1
CC1CCCN(c2ncnc3c2cnn3-c2ccccc2)C1 (stereo not drawn) | 25 | 2 | 80* | 92* | 20 | 41
SMILES | Shn3 inh set2 | Peg3 promoter | TROY NFkB inh | TWEAK Fn14 block | LMP1 NFkB inh | TRPM1 prom inh
CCn1c(N)nc2c1c(=O)n(C)c(=O)n2C | 17 | 3 | 2 | 12 | 5 | -9
Cc1cc2c(cc1C)CSC(c1ccccc1O)SC2 | 32 | 1 | 11 | 42 | -12 | -8
Cc1ccc(C(=O)N2C(=S)C(c3ccc(F)cc3)=NC23CCN(C)CC3)cc1 | 75 | 90* | -5 | 50 | 18 | 51
CN(C)CCCN(C(=O)c1ccc(S(=O)(=O)N2CCCC2)cc1)c1nc2ccc(Br)cc2s1 | -21 | -11 | -7 | -5 | 4 | 83*
COc1cccc(-c2cc3nc4c(c(NCC(C)(C)CN(C)C)n3n2)CCCC4)c1 | -14 | -106 | 81* | 61* | -7 | -31
O=C(c1cccc(OCc2ccccc2)c1)N1CCOCC1 | -4 | -30 | -5 | 14 | 1 | -6
CCCc1c(C(=O)N/N=C(\C)c2ccccn2)nnn1-c1nonc1N | 89* | 40 | 8 | -6 | ? | .
O=C(Nc1ccc(S(=O)(=O)N2CCOCC2)cc1)c1ccc([N+](=O)[O-])s1 | 15 | 41 | 11 | -29 | -10 | 84*
CC(OC(=O)C1CC(=O)N(Cc2ccccc2)C1)C(=O)Nc1cccc(C#N)c1 (stereo not drawn) | 8 | -3 | 14 | -1 | 4 | 0
O=C(N/N=C/c1ccc(OC(F)F)cc1)c1cccc(S(=O)(=O)N2CCOCC2)c1 | 10 | 3 | 10 | 71* | -7 | 6
O=C(CCS(=O)(=O)c1ccccc1)N(CCCN1CCOCC1)c1nc2ccccc2s1 | -27 | 108* | -13 | 28 | -14 | -35
C[C@@H]1CN([C@@H](C)CO)C(=O)c2cc(NC(=O)Nc3ccccc3)ccc2O[C@H]1CN(C)C(=O)Nc1cccc2ccccc12 | 11 | 28 | 52* | 48 | 58* | 12
N#C/C(=C\c1ccc([N+](=O)[O-])cc1)c1ccccn1 | -2 | -245 | -76 | -30 | -21 | -46
O=C(Nc1ccc(Cl)c([N+](=O)[O-])c1)c1ccco1 | -33 | -53 | -14 | -6 | -8 | -17
COc1ccc(/C=N/NC(=S)Nc2cccc(C(=O)O)c2)cc1OC | -5 | 12 | 19 | 76* | 15 | 26
C=CCNc1nc(N2CCOCC2)c(C#N)c2c1CN(C)CC2 | 97* | 15 | -9 | -7 | -13 | 6
